Data published in PubChem BioAssay AID651820 (National Center for Advancing Translational Sciences (NCATS), 2012).
Out of some 340,000 compounds screened, about 12,000 (3.5%) were called active. A call without a number means that no potency is given here. Inconclusive results (about 18%) are left out. This excerpt belongs to a sample that is enriched for actives. The source holds several records for some structures; these can differ, active in one and inactive in another. A number with no mark means an inactive call. Calls come from the whole dose curve; as a rule, active = well fitted inhibition curve with a large enough effect; inconclusive = small, poorly fitted or top-dose-only effect, or another doubt; inactive = no such curve, though single readings can be large or run the other way.

test: qHTS Assay for Inhibitors of Hepatitis C Virus (HCV); conditions: Huh7.5.1 HCVcc-Cre infection, luciferase reporter, 44 h; series mostly up to 41.8 µM
Method in brief: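 Luciferase read-out (15 sec integration) after a 15 min room-temperature substrate step quantifies HCVcc-Cre infection. Cells, 1,000 per well, had compound added 4 h post-plating, then virus at ~0.5 moi, and were cultured 44 h.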
Potency is the fitted concentration of half-maximal effect.

Row | SMILES | Potency | activity change, negative = inhibition
1 | COc1ccc(C2C3=C(CCCC3=O)N(CC(=O)O)C3=C2C(=O)CCC3)cc1 | inactive | 
2 | O=C(Nc1cccc(S(=O)(=O)NC2=NCCC2)c1)c1ccc(F)cc1F | inactive | 
3 | CNc1nc(=O)n(C2CCCO2)cc1C (configuration not stated) | inactive | 
4 | OCC1(CO)CC2(C1)CC(CO)(CO)C2 | inactive | 
5 | COc1cc(S(=O)(=O)N2CCN(C(=O)C3CC3)CC2)ccc1NC(C)=O | inactive | 
6 | COC(=O)c1ccc(/C=C/c2c(-c3ccc(OC)cc3)sc3ccccc23)cc1 | inactive | 
7 | CCc1c(Nc2ccccc2Cl)nc(N)[nH]c1=O | inactive | 
8 | Cc1csc(NC(=O)Nc2ccccc2[N+](=O)[O-])n1 | inactive | 
9 | COc1ccc(CCC(=O)N2CCN(S(=O)(=O)c3ccc(OC)cc3)CC2)cc1 | inactive | 
10 | O=C1CC(c2ccccc2)C(=O)N2C(=O)CC(c3ccccc3)C(=O)N12 (configuration not stated) | inactive | 
11 | CN(C)CCN(C(=O)CN1C(=O)c2ccccc2C1=O)c1nc2cc3c(cc2s1)OCCO3 | inactive | 
12 | Cc1cccc(NC(=O)Nc2ccc(OCc3ccccc3)cc2)n1 | inactive | 
13 | CC1(C)C=Cc2c(ccc3c2OC[C@@H](c2ccc(O)cc2O)C3)O1 | inactive | 
14 | Clc1c(OCCCn2ccnc2)ccc2ccccc12 | 14.1 µM (active) | 
15 | CN(C)S(=O)(=O)c1cccc(NC(=O)Cc2ccsc2)c1 | inactive | 
16 | CC(=O)c1c(C)[nH]c(C(=O)OCC(=O)Nc2cc(S(=O)(=O)N3CCCCC3)ccc2C)c1C | inactive | 
17 | C/C(=N/Nc1nc(-c2ccccc2)c(CC(=O)O)s1)c1ccccc1 | 12.6 µM (active) | 
18 | O=C(c1cc2cc(F)ccc2[nH]1)N1CCN(c2ccc(F)cc2)CC1 | inactive | 
19 | Fc1ccccc1COc1cccc2cccnc12 | inactive | 
20 | Cc1ccc(NC(=O)CN(C)C(=O)c2ccc(Cl)c(S(=O)(=O)NCc3ccco3)c2)cc1 | inactive | 
21 | NC(=O)C1CCN(C(=O)c2cc(S(=O)(=O)N3CCN(c4ccccc4)CC3)ccc2Cl)CC1 | inactive | 
22 | CC(C=Cc1ccccc1)=NNS(=O)(=O)c1ccc([N+](=O)[O-])cc1 | inactive | 
23 | COc1cccc2oc(CCc3ccccc3)cc(=O)c12 | inactive | 
24 | COc1ccc(NC(=O)CCCNC(=O)Cn2cnc3sc4c(c3c2=O)CCCC4)cc1OC | inactive | 
25 | Cc1ccc(NC(=O)COC(=O)C2CC2)cc1S(=O)(=O)N1CCOCC1 | inactive | 
26 | CCCC(O)(c1ccccc1)C(c1ccccc1)c1ccccn1 (configuration not stated) | inactive | 

Row | SMILES | Potency | activity change, negative = inhibition
27 | COc1ccc(OCc2cccc(C(=O)N3CCCC3)c2)cc1 | inactive | 
28 | COc1ccccc1N1CCN(C(=O)c2ccc(Cl)c(S(=O)(=O)N3CCCC3)c2)CC1 | 11.2 µM (active) | 
29 | C=CCOC(=O)N1CCC2CC1c1cc(-c3ccc(OC)cc3)ccc12 (configuration not stated) |  | 2.52% [at 8.37 µM]
30 | Cc1sc2ncnc(N3CCC(C(=O)Nc4nc5ccc(Cl)cc5s4)CC3)c2c1C | inactive | 
31 | CCC(C)(C)n1nnnc1C(c1cccs1)N1CCN(c2nc3ccccc3s2)CC1 (configuration not stated) | 10 µM (active) | 
32 | Cc1ccc(-c2nn(-c3ccc(F)cc3)cc2C(=O)NCC(c2cccs2)N2CCOCC2)cc1 (configuration not stated) | inactive | 
33 | O=C1c2ccccc2S(=O)(=O)c2cc(N3CCN(c4ccccn4)CC3)ccc21 | inactive | 
34 | N=c1n(CCc2ccccc2)c2ccccc2n1Cc1ccccc1F | 12.6 µM (active) | 
35 | O=C(OCc1cc(=O)n2ccsc2n1)C1(c2ccc(Cl)cc2)CC1 | inactive | 
36 | Nc1cc(=O)n(Cc2ccccc2)c(=O)n1Cc1ccccc1 | inactive | 
37 | O=C(CCl)Nc1ccc(Sc2ccc(NC(=O)CCl)cc2)cc1 | 3.98 µM (active) | 
38 | CCN(C(=O)COC(=O)c1c(C)nn(-c2ccccc2)c1Cl)c1c(N)n(Cc2ccccc2)c(=O)[nH]c1=O | inactive | 
39 | CCOC(=O)c1ccc(NC(=O)Cn2cnc3cc(C)c(C)cc32)cc1 | 3.55 µM (active) | 
40 | CCOc1ccc(C(=O)CCC(=O)NC2=NCCS2)cc1 | inactive | 
41 | CN(C)C(=O)CCc1ccc2c3c([nH]c2c1)[C@]1(CCC2CCCC2)[C@@H](C(=O)N2CCOCC2)C[C@H](CC(=O)NCc2ccco2)C(=O)N1CC3 |  | 11% [at 8.37 µM]
42 | CC(=O)c1ccc(NC(=O)c2sc3nc4n(c(=O)c3c2C)CCCCC4)cc1 | 11.2 µM (active) | 
43 | CCOc1cc2[nH]c(=S)n(Cc3ccc(C(=O)NCCOC)cc3)c(=O)c2cc1OCC | inactive | 
44 | O=C(OCC(=O)N1CCc2ccccc21)C1CCCN1S(=O)(=O)c1ccc(Cl)cc1 (configuration not stated) | inactive | 
45 | Cc1ccc2nc(-c3ccccn3)cc(C(=O)Nc3ccc4c(c3)OCO4)c2c1 | inactive | 
46 | O=C(N/N=C/c1cc(Br)c(O)c([N+](=O)[O-])c1)C(O)(c1ccccc1)c1ccccc1 | inactive | 
47 | COC(=O)c1sc(NC(=O)c2ccc(OC)cc2OC)nc1C | inactive | 
48 | Cc1ccc(C)c(NC(=O)C2Cc3ccccc3CN2C(=O)OCc2ccccc2)c1 (configuration not stated) | 10 µM (active) | 
49 | CCOC(=O)CCCCCC(=O)Nc1ccc2c(c1)CC(=O)N([C@@H](C)CO)C[C@H](C)[C@@H](CN(C)Cc1ccccc1)O2 | inactive | 
50 | CCC(=O)c1ccc(OCC(=O)N(CC)CC2COc3ccccc3O2)cc1 (configuration not stated) | inactive | 
51 | Cc1ccc(NC(=O)C2CCCN2C(=O)OCc2ccccc2)cc1C (configuration not stated) | inactive | 
52 | COC(=O)c1ccc(NCC(=O)c2ccccc2)cc1 | inactive | 

Row | SMILES | Potency | activity change, negative = inhibition
53 | COC(=O)c1ccc(CNC(=O)Cn2cc(C)c(=O)[nH]c2=O)cc1 | inactive | 
54 | COc1ccc2nc(NC(=O)c3ccc(Br)s3)sc2c1 | inactive | 
55 | CC(C)CC1NC(=O)c2cc(Cl)ccc2-n2c1nc1ccccc1c2=O (configuration not stated) | inactive | 
56 | COc1ccc(C2=NN(C(=O)CSc3nnnn3C)C(c3ccco3)C2)cc1 (configuration not stated) | inactive | 
57 | CN(CC(=O)Nc1ccc(F)c(F)c1F)C(=O)C1CC(=O)N(C2CCCC2)C1 (configuration not stated) | inactive | 
58 | COC1=CC(=O)OC(c2ccc(OC)cc2)C1 (configuration not stated) | inactive | 
59 | O=C(COC(=O)Cc1ccc([N+](=O)[O-])cc1)NC1CCCCCC1 | inactive | 
60 | COc1ccc(C(C(=O)NC2CCCCC2)N(C(=O)CCl)c2ccccc2Cl)cc1 (configuration not stated) | 2.82 µM (active) | 
61 | CCC(C)NC(=O)c1ccc(NC(=O)CC2SC(N3CCCCC3)=NC2=O)cc1 (configuration not stated) | inactive | 
62 | CC(C)Cc1nnc(N)s1 | inactive | 
63 | O=C(NC(=S)Nc1ccc(S(=O)(=O)N2CCOCC2)cc1)c1ccccc1[N+](=O)[O-] | inactive | 
64 | CC(=O)N1c2ccc(S(=O)(=O)N3CCCC(C(=O)Nc4cccc(Cl)c4)C3)cc2CC1C (configuration not stated) | 5.62 µM (active) | 
65 | CCOC(=O)[C@@H]1[C@H]2COc3ccc(Br)cc3[C@H]2N2C(=O)N(c3ccc(C)cc3)C(=O)[C@@]12C | inactive | 
66 | CN[C@H](C(=O)NC[C@H]1O[C@@H](n2cnc3c(N)ncnc32)[C@H](O)[C@@H]1O)[C@@H](C)OCc1ccccc1 | inactive | 
67 | COc1cccc(NC(=O)c2ccc(S(=O)(=O)N(C)C)cc2)c1 | inactive | 
68 | CC1(C)C[C@H]2C3=CCC4[C@@]5(C)CC[C@H](O)[C@](C)(CO)C5CC[C@@]4(C)[C@]3(C)C[C@@H](O)[C@@]2(CO)[C@@H](O)[C@@H]1O (some centres not stated) | inactive | 
69 | CCCc1cc(=O)[nH]c2nnc(SCC(=O)Nc3nnc(SCC)s3)n12 | inactive | 
70 | Cc1csc(NC(=S)Nc2cccc(Cl)c2)n1 | 12.6 µM (active) | 
71 | O=C(CSCC(=O)Nc1cccc([N+](=O)[O-])c1)Nc1ccccc1 | inactive | 
72 | CC(C)(C)S(=O)(=O)N1Cc2cc(CO)cc(CCO)c2[C@H]1CCO | inactive | 
73 | Cc1ccc(OCCNC(=O)CNC(=O)c2ccc(C)c(C)c2)cc1 | inactive | 
74 | COc1ccc(-c2ccc3nnc(SCC(=O)Nc4ccc(NC(C)=O)cc4)n3n2)cc1 | inactive | 
75 | COc1ccc2nc(NC(=O)NC3CCCCC3)sc2c1 | inactive | 
76 | COc1ccc(CC(=O)N/N=C(\C)c2ccccn2)cc1 | inactive | 
77 | O=C(O)c1ccccc1-c1ccccc1C(=O)Nc1nccs1 | inactive | 
78 | CN(C)c1ccc(/C=N/Nc2cc(N3CCOCC3)nc(N3CCOCC3)n2)cc1 | 3.98 µM (active) | 

Row | SMILES | Potency | activity change, negative = inhibition
79 | Cc1ccc(Cl)c(OCC(=O)N(C)CC(=O)Nc2ccc(N3CCOCC3)cc2)c1 | inactive | 
80 | COc1ccccc1NC1=NC(c2ccc(Cl)cc2)N=C(N)N1 (configuration not stated) | 10 µM (active) | 
81 | COc1ccccc1OCc1nnc(SCC(N)=O)n1-c1ccccc1 | inactive | 
82 | CCOC(=O)CSc1nc2c(sc(=S)n2CCc2ccccc2)c(=O)n1Cc1ccco1 | 14.1 µM (active) | 
83 | COc1ccc(CC(=O)Nc2ccc3c(c2)CCC3)cc1S(=O)(=O)N1CCOCC1 | inactive | 
84 | Oc1c(Cl)cc(Cl)c(Cl)c1Cc1c(O)c(Cl)cc(Cl)c1Cl | 8.91 µM (active) | -0.125% [at 8.37 µM]
85 | CCOC(=O)CSc1nnc(-c2ccco2)n1C | inactive | 
86 | COc1ccc(CNC(=O)COC(=O)C2=Cc3ccccc3OC2)cc1 | inactive | 
87 | Cn1c(=O)n(Cc2ccco2)c(=N)c2c3c(sc21)CCCC3 | 10 µM (active) | 
88 | O=C(O)c1ccccc1N=N/C(=N/Nc1cc(S(=O)(=O)O)ccc1O)c1ccccc1 | inactive | 
89 | CCCCn1c(N)c(N(CC(C)C)C(=O)CN(C)S(=O)(=O)c2ccc(F)cc2)c(=O)[nH]c1=O | inactive | 
90 | COc1ccc(-c2noc(CCC(=O)N3CCN(c4cccc(C)c4)CC3)n2)cc1 | inactive | 
91 | COC(=O)Cc1nc2c(N)nc(N)nc2[nH]c1=O | inactive | 
92 | CCOC(=O)C(=O)Nc1nc(-c2ccccc2)c(CC)s1 | inactive | 
93 | COc1ccccc1C(=O)COC(=O)COc1ccc(C#N)cc1 | inactive | 
94 | COc1cc(/C=C2\CCCc3c2nc2ccccc2c3C(=O)O)cc(Cl)c1O | inactive | 
95 | CCCNC(=O)c1ccc(Cl)c(Cl)c1 | inactive | 
96 | CC(C)(c1ccccc1)c1ccc(OCCN)cc1 | inactive | 
97 | CC(=O)Nc1ccc(S(=O)(=O)N2CCN(c3ccc([N+](=O)[O-])c(NCCN4CCOCC4)c3)CC2)cc1 | inactive | 
98 | CCN(CC)C(CNC(=O)CSc1nnnn1-c1cccc(F)c1)c1ccco1 (configuration not stated) | 25.1 µM (active) | 
99 | Cc1cccc(Cn2c(N3CCN(c4ccccc4)CC3)nc3c2c(=O)n(C)c(=O)n3C)c1 | 14.1 µM (active) | 
100 | Cc1cc2nc(-c3ccc(NC(=O)c4cccnc4)cc3)oc2cc1C | inactive | 
101 | CC(C)(C)OC(=O)C[C@@H]1C/C=C\C[C@@H](CC(=O)NCCO)C(=O)N[C@H](Cc2c[nH]c3ccccc23)COC1=O | inactive | 
